From ChEMBL document CHEMBL2218924, “A broad activity screen in support of a chemogenomic map for kinase signalling research and drug discovery” (Biochem J, 2013)

How the values were obtained:
[1] = target: Tyrosine-protein kinase SYK (Homo sapiens) (UniProt P43405); details: at 10 µM
[2] = target: T1, Mitogen-activated protein kinase kinase kinase 7 (Homo sapiens) (UniProt O43318); details: at 1 µM
T1 sequence (whole entry): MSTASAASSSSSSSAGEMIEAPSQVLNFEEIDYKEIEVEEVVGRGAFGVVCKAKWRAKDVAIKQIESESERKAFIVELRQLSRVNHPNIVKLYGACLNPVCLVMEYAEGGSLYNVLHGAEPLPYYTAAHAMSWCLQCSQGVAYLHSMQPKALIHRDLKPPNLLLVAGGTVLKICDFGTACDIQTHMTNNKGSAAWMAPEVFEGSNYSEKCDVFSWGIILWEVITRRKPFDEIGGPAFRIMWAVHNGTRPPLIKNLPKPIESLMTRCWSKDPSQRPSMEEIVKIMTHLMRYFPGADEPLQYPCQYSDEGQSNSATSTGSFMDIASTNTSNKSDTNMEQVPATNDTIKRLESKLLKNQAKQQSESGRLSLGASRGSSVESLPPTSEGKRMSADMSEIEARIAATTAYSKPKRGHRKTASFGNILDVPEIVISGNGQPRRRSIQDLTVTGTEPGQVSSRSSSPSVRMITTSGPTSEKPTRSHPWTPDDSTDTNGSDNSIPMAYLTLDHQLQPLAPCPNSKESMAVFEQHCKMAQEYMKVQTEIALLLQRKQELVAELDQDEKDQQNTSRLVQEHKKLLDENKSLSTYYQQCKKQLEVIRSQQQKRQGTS

[3] = target: T1, Mitogen-activated protein kinase kinase kinase 7 (Homo sapiens); details: at 10 µM
[4] = target: T2, Serine/threonine-protein kinase TAO1 (Homo sapiens) (UniProt Q7L7X3); details: at 1 µM
T2 sequence (whole entry): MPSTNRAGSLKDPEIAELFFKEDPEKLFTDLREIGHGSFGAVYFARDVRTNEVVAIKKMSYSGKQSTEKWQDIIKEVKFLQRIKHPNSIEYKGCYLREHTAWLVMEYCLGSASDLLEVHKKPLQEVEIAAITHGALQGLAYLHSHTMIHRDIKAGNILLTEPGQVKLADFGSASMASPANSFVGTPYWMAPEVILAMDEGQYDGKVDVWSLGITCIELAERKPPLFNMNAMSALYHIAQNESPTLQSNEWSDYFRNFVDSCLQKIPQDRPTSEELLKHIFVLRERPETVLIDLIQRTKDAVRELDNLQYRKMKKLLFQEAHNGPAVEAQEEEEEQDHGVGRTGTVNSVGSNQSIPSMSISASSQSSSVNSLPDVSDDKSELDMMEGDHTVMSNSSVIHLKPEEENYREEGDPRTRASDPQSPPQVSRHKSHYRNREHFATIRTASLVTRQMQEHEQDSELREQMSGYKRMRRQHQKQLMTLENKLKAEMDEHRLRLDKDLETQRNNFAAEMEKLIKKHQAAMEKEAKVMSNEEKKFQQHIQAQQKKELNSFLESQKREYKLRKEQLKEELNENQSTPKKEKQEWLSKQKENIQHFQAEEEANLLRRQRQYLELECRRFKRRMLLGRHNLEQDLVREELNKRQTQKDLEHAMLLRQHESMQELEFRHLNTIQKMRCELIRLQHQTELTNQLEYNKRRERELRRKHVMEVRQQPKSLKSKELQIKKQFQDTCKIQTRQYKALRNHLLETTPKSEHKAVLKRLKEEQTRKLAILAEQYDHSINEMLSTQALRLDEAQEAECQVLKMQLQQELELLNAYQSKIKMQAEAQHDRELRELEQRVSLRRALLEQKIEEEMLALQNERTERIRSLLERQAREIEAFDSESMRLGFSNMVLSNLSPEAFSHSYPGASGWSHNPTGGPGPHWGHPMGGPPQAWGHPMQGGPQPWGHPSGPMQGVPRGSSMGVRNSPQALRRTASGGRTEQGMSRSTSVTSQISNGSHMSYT

[5] = target: T2, Serine/threonine-protein kinase TAO1 (Homo sapiens); details: at 10 µM
[6] = target: T3, Serine/threonine-protein kinase TAO2 (Homo sapiens) (UniProt Q9UL54); details: at 1 µM
T3 sequence (whole entry): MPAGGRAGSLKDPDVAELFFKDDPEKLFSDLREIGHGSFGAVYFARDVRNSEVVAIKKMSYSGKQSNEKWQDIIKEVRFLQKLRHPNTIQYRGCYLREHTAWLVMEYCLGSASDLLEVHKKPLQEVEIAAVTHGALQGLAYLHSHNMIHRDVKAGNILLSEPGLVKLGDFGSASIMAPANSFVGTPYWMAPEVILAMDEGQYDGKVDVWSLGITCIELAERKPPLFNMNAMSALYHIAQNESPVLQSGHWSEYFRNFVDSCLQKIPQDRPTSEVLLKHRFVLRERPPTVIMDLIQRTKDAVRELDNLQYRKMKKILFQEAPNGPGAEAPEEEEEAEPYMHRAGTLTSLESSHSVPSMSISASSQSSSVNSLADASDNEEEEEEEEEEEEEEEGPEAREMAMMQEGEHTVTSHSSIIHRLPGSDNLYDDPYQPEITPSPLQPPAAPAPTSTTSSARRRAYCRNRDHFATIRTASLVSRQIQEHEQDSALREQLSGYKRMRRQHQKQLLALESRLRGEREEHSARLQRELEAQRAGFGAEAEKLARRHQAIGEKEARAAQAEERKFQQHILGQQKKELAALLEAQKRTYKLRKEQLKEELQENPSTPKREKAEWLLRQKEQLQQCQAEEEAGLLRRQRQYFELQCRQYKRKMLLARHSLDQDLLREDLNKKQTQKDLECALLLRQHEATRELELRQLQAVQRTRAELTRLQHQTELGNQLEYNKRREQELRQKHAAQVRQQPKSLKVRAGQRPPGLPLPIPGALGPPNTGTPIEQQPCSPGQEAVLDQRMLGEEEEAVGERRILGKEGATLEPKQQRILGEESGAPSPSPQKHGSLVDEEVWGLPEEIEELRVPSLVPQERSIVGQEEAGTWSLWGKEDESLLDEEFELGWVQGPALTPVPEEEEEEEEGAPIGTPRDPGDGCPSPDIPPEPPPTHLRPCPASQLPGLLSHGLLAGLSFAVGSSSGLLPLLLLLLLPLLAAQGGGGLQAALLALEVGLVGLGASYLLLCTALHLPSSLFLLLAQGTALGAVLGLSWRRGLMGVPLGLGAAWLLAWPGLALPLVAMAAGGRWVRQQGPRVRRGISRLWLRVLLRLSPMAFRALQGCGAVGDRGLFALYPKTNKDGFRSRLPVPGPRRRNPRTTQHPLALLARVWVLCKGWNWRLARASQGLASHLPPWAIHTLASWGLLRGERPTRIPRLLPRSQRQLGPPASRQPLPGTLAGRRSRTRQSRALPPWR

[7] = target: T3, Serine/threonine-protein kinase TAO2 (Homo sapiens); details: at 10 µM
[8] = target: T4, Serine/threonine-protein kinase TAO3 (Homo sapiens) (UniProt Q9H2K8); details: at 1 µM
T4 sequence (whole entry): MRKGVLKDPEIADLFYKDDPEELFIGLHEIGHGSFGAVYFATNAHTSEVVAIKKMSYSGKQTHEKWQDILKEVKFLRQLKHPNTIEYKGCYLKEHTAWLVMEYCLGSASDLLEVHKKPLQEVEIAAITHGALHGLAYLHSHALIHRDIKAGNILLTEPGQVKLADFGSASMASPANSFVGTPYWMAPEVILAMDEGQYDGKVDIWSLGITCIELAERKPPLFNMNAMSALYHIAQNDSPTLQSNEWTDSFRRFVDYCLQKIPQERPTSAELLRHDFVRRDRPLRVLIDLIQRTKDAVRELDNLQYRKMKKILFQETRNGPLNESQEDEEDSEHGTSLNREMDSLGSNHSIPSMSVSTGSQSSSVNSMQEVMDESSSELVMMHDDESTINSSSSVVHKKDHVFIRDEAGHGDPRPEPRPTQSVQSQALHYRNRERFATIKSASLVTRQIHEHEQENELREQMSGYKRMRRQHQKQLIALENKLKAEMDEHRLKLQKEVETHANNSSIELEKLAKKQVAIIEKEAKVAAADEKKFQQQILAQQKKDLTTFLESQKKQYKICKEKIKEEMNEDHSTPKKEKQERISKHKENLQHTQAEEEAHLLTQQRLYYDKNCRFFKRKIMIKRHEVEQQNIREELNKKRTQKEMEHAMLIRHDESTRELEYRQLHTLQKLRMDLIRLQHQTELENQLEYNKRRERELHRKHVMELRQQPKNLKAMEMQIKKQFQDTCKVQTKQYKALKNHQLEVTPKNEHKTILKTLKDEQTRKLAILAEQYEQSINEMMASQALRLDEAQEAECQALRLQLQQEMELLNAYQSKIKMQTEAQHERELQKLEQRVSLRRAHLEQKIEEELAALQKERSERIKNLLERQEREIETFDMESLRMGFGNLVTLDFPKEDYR

[9] = target: T4, Serine/threonine-protein kinase TAO3 (Homo sapiens); details: at 10 µM
[10] = target: T5, Serine/threonine-protein kinase TBK1 (Homo sapiens) (UniProt Q9UHD2); details: at 1 µM
T5 sequence (whole entry): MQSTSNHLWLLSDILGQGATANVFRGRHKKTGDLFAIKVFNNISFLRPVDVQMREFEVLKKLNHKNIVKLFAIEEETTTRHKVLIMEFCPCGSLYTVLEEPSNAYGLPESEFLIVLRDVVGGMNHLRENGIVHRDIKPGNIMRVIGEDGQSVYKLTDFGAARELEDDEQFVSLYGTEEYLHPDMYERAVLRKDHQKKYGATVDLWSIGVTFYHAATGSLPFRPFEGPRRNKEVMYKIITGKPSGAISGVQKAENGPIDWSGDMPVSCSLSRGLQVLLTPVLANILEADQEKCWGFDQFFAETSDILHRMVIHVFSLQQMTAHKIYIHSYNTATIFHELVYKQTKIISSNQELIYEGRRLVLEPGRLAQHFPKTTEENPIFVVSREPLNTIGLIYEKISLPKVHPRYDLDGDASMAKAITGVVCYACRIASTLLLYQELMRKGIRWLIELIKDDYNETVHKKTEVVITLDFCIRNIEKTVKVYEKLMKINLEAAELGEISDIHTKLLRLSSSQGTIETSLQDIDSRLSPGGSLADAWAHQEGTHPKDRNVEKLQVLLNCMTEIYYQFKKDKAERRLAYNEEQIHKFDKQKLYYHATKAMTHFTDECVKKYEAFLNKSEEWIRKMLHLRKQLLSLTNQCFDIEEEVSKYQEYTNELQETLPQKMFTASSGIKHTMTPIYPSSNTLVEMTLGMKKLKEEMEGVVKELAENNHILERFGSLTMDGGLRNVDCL

Row | SMILES | residual activity [1] [%] | residual activity [2] [%] | residual activity [3] [%] | residual activity [4] [%] | residual activity [5] [%] | residual activity [6] [%] | residual activity [7] [%] | residual activity [8] [%] | residual activity [9] [%] | residual activity [10] [%]
1 | CN(C)S(=O)(=O)c1ccc2c(c1)/C(=C/c1cc3c([nH]1)CCCC3)C(=O)N2 | 96 | 100 | 92 | 37 | 56 | 93 | 87 | 89 | 73 | 74
2 | O=C(CCCc1ccc(-c2ccccc2F)cc1)Nc1ccc(O)cc1 | 79 | 93 | 92 | 103 | 95 | 105 | 102 | 100 | 94 | 90
3 | O=S(=O)(NCCNC/C=C/c1ccc(Br)cc1)c1cccc2cnccc12 | – | – | – | – | 59 | – | – | – | 61 | –
4 | CCOC(=O)c1c(C)[nH]c(/C=C2\C(=O)Nc3ccccc32)c1C | – | 89 | 98 | – | – | – | – | – | – | 92
5 | Oc1cccc(-c2nc(N3CCOCC3)c3oc4ncccc4c3n2)c1 | 94 | – | – | – | 94 | – | – | – | 93 | 82
6 | Cn1c2ccccc2c2c3c(c4c5ccccc5n(CCC#N)c4c21)CNC3=O | 5 | – | – | 7 | 10 | 10 | 9 | 19 | 16 | 11
7 | O=C(NC(NC(=S)Nc1ccc(F)c([N+](=O)[O-])c1)C(Cl)(Cl)Cl)C(c1ccccc1)c1ccccc1 (stereo not given) | – | – | 92 | 93 | 83 | 91 | 92 | 96 | 90 | 96
8 | NC(=O)Nc1sc(-c2ccc(F)cc2)cc1C(N)=O | – | – | – | – | – | 39 | 6 | 61 | 16 | 35
